SKOV3 invasion – Primary qHTS assay for Inhibitors of ovarian cancer metastasis using an organotypic tumor microenvironment (TME) model; Potency, µM (series often up to 45.8 µM), inactives show at the highest dose activity change, negative = inhibition, hits mostly inhibitors; 46,000 tested, 0.1% active; SKOV3ip1-GFP adhesion/invasion on 3D omental model, fluorescence;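 note: plate controls were DMSO wells for no effect and tomatine positive control wells for full effect; nearly all actives have a fitted effect of over 65% in size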
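qHTS, 4-pt dose (0.36-46 umol/L); SKOV3ip1-GFP, 1,200 cells/well, no FBS; primary omental fibroblast/mesothelial co-culture 48 h pre-grown; 2 h RT + 16 h 37 C; PBS wash, 4% PFA; GFP count 488/509 nm.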
S16 viability – Cell viability qHTS assay in S16 Pmp22-F2sN cells; AID 1508642, 2021; 43,000 tested, 0.48% active; S16 Pmp22-F2sN Schwann cells viability, CellTiter-Glo, 24 h; Potency, µM (series often up to 57.5 µM), for the others: at the top dose activity change, negative = cytotoxicity, hits mostly cytotoxic; note: nearly all actives have a fitted effect of over 65% in size
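Seed 500-1,000 S16 Pmp22-F2sN cells per well in phenol-red-free DMEM with 10% heat-inactivated FBS; pin-add 23 nL compound; incubate 24 h at 37C; add CellTiter-Glo, wait 15 min protected from light; read luminescence.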
mTORC1 inh – Acumen qHTS Assay for Inhibitors of the mTORC1 Signaling Pathway in MEF (Tsc2-/-, p53-/-) Cells: Sytravon; Potency, µM (doses to about 38.3 µM), inactives show at the top dose activity change, negative = inhibition, most hits filed as inhibitors; Tsc2-/- p53-/- MEF, phospho-rpS6 immunofluorescence/PI, 24 h; 44,000 tested, 0.78% active;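 note: plate controls were DMSO for no effect and rapamycin for full effect; nearly all actives have a fitted effect of over 50% in size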
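Compounds act on Tsc2-/-, p53-/- fibroblasts carrying an empty vector for 24 h before fixation and dual staining for phospho-S6 and DNA (propidium iodide). Values are percentages of cells above a rapamycin-defined pS6/PI threshold.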
PMP22 txn – Cell-based coincidence reporter assay to measure PMP22 gene transcription in S16 Pmp22-F2sN cells - Primary screen | S16 Pmp22-F2sN Schwann cells (luciferase reporters placed in the Pmp22 gene), FLuc/NLuc coincidence luminescence, 24 h | Potency, µM (highest dose often 57.5 µM), for the others: at the top dose activity change, negative = inhibition, most hits filed as inhibitors | 43,000 tested, 2% active | AID 1508649, 2021; active = clear falling dose curves in both reporters; inconclusive = both reporters move, but less clearly or upward; inactive = either reporter flat; the % is the NLuc reporter signal
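Schwann cells carrying the coincidence reporter were exposed to library compounds for 24 h at 37C, then lysed and read for FLuc and, after quenching, NLuc luminescence on a CCD imager.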
p53null 32C tox – qHTS Screen for Compounds that Selectively Target Cancer Cells with p53 Mutations: Cytotoxicity of p53 Null Cells at the Permissive Temperature | H1299-neo p53 null cells, ATP luminescence, 24 h, 32C | Potency, µM (top dose mostly 46.1 µM), for inactives: top-dose activity change, negative = cytotoxicity, actives largely listed as cytotoxic | 55,000 tested, 0.62% active | AID 903, 2007;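 note: 0% = DMSO only and -100% = full killing by 100 µM tamoxifen; nearly all actives have a fitted effect of over 55% in size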
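Luminescent ATP readout gave cell viability of p53-null H1299-neo cells after a 24 h compound exposure at the permissive 32C. Titrations ran up to 46 uM, and AC50s were fitted with the standard Hill equation.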
p53null 39C kill – qHTS Screen for Compounds that Selectively Target Cancer Cells with p53 Mutations: Cytotoxicity of p53 Null Cells at the Nonpermissive Temperature | H1299 p53-null (neo) cells, 39C, ATPlite viability, 24 h | AID 904, 2007 | 55,000 tested, 0.97% active | Potency, µM (highest dose often 46.1 µM), inactives show top-dose activity, negative = cell killing, hits mostly cytotoxic;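 note: 0% = DMSO only and -100% = full killing by 100 µM tamoxifen; nearly all actives have a fitted effect of over 50% in size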
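H1299 lung cancer cells, p53-null (H1299-neo) or expressing p53 A138V (H1299-p53A138V), were plated overnight at 37C, then exposed to compounds at up to 46 uM for 24 hr at 39C. Viability was read by ATP-based luminescence.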
An asterisk follows results filed as active; i = inactive; ? = inconclusive; / = no result given. A selection: hits, their analogues and other compounds. The true share with any hit is near 3%. Unless noted, calls come from the whole dose curve; as a rule, active = well fitted curve in the direction sought with a large enough effect; inconclusive = small, poorly fitted or top-dose-only effect, or another doubt; inactive = no such curve, though single readings can be large; an effect the other way counts as inactive or inconclusive. Unless noted, % is set by controls: 0 for no effect and ±100 for the full control effect; potency is the fitted concentration of half-maximal effect.

SMILES	SKOV3 invasion	S16 viability	mTORC1 inh	PMP22 txn	p53null 32C tox	p53null 39C kill
Cc1cc(OCC(=O)Nc2c(C(=O)c3ccccc3)oc3ccccc23)cc(C)c1Cl	6.5%	8.5%	8.2%	-10.2%	0.5%	16.7%
O=C(NCCc1nc2ccccc2n1CCOc1ccc(Cl)cc1)C1CCCCC1	/	/	1.4%	/	-10.4%	12.6µM*
Cc1cc(C(=O)NOCCO)c(Nc2ccc(I)cc2F)n(C)c1=O	0.6%	/	/	/	/	/
COC(=O)c1ccc(NS(=O)(=O)c2ccc3[nH]c4c(c3c2)CCCCC4)cc1	i	-5.8%	-5.1%	?	36.0%	15.8µM*
O=C(NCCSc1c(-c2ccc(Cl)cc2)[nH]c2ccccc12)c1ccc(S(=O)(=O)N2CCOCC2)cc1	4.5%	?	-12.2%	-10.7%	14.9%	17.6%
COc1ccc(N2CCN(C(=O)c3ccc(Nc4nc5ccccc5n5nnnc45)cc3)CC2)cc1	-12.5%	?	-0.5%	?	-0.8%	-6.7%
Cc1cccc2c1-c1sc(C(=O)NCCc3ccc(Cl)cc3)cc1CO2	-23.8%	31.6µM*	?	?	0.3%	?
CCOCCCn1c(=N)c(C(=O)NC(C)c2ccccc2)cc2c(=O)n3cc(C)ccc3nc21 (centres undefined)	-0.7%	4.9%	13.5%	-22.9%	-3.0%	19.6%
CCCN(CCC)CC(O)Cn1cc(/C=C/C(=O)c2ccc(OC)cc2)c2ccccc21 (centres undefined)	?	?	14.7µM*	?	?	?
CCc1ccc2nc(N3CCC(C(=O)NCCC(C)C)CC3)sc2c1	-4.3%	0.7%	0.0%	?	?	6.31µM*
CCc1ccccc1N(CC)C(=O)c1cc2c(s1)-c1ccccc1SC2	12.1%	-4.1%	-4.8%	?	-1.4%	12.6µM*
C#C[C@]1(O)CC[C@@H]2[C@@H]3CCc4cc(O)ccc4[C@H]3CC[C@@]21C	-8.4%	/	/	/	/	/
C[C@@H]1CN(Cc2ccc(F)cc2)[C@@H](C)CN1C(=O)c1cc2c(C(=O)C(=O)N(C)C)cn(C)c2cc1Cl	5.4%	/	/	/	/	/
COC(=O)c1c(C)oc2ccc(N(C(=O)c3ccncc3)S(=O)(=O)c3ccc(OC)cc3)cc12	-1.2%	?	?	5.32µM*	6.1%	?
Cc1ccc(NS(=O)(=O)c2cc(-c3cnc(C4CC4)o3)ccc2C)cc1Cl	-28.6%	14.1µM*	?	?	38.9%	?
CCc1ccc(C(=O)c2cnc3ccc(F)cc3c2S(=O)(=O)c2ccccc2)cc1	-10.4%	-29.9%	11.7µM*	?	26.2%	78.0%
NC(=O)c1c(OCc2c(F)cc(Br)cc2F)nsc1NC(=O)NCCCCN1CCCC1	5.2%	/	/	/	/	/
CCN1C(C(=O)c2ccccc2)=C(OC(=O)c2ccccc2OC)c2ccccc2S1(=O)=O	?	-30.3%	3.3%	?	?	12.6µM*
O=C1CC(c2ccccc2)Cc2[nH]c(=O)c(-c3nc(-c4ccc(Cl)cc4)cs3)cc21 (centres undefined)	-27.2%	?	5.85µM*	0.751µM*	32.5%	-1.9%
CN1C(=O)c2ccccc2Sc2ccc(NC(=O)c3ccc(C(F)(F)F)cc3)cc21	-8.9%	-10.9%	-0.4%	11.3µM*	14.9%	4.4%
Cc1nc2c(C(=O)NCCc3ccccc3)c[nH]n2c(=O)c1Cc1ccc(F)cc1Cl	8.1%	8.8%	-14.5%	?	12.6µM*	?
CCC(=O)O[C@]1(C(=O)CO)CC[C@H]2[C@@H]3CCC4=CC(=O)CC[C@]4(C)[C@@H]3CC[C@@]21C	-15.5%	/	/	/	/	/
CCCCN(C)CC(O)Cn1cc(/C=C/C(=O)c2ccc(C)cc2)c2ccccc21 (centres undefined)	?	?	?	?	15.8µM*	22.4µM*
O=C(CC12CC3CC(CC(C3)C1)C2)Nc1cccc2nc(NCCNCCO)ccc12	16.5%	/	/	/	/	/
Fc1ccc(Cc2cn3cc(-c4ccccc4)nc3s2)cc1	i	14.7%	2.2%	-20.8%	4.47µM*	2µM*
SMILES	SKOV3 invasion	S16 viability	mTORC1 inh	PMP22 txn	p53null 32C tox	p53null 39C kill
O=C(CSc1nc(-c2ccccc2)[nH]c1-c1ccccc1)Nc1ccc2c(c1)OCO2	-12.0%	35.5µM*	?	?	11.0%	?
CCOc1ccccc1/C=C/c1onc(C)c1S(=O)(=O)N1CCC(C(=O)N(CC)CC)CC1	-0.5%	?	-5.2%	?	36.9%	10.1%
CCN1CCC(N(Cc2ccc(F)cc2)C(=O)Nc2ccc(C)c(F)c2)CC1	-19.1%	7.9%	16.5µM*	17.1%	-14.3%	?
CC(=O)c1ccc(NS(=O)(=O)c2ccc(-c3cnc(C4CC4)o3)cc2)cc1	i	6.0%	-1.5%	-2.6%	?	0.2%
Cc1ccccc1C(C(=O)NC1CCCCC1)N(C(=O)CNc1ccc(C#N)cc1)c1cccc(F)c1 (centres undefined)	0.4%	/	/	/	/	/
CCC1=Nc2cc(C(=O)NCc3ccc(C)cc3)ccc2Sc2ccc(C)cc21	-23.2%	-8.0%	-16.4%	?	42.6%	6.3%
COc1ccc(Cn2ccc3ccc(C(=O)NO)cc32)cc1	-7.4%	/	/	/	/	/
CC(=O)c1cccc(NS(=O)(=O)c2cc(-c3cnc(C4CC4)o3)ccc2C)c1	?	?	-11.5%	16.8µM*	-4.0%	-6.5%
O=C(NC1CC1)c1ccc(Cn2c(SCc3ccccc3F)nc3cccnc32)cc1	8.9%	?	-11.7%	?	?	12.6µM*
COc1cccc(NC(=O)CSc2nnc(-c3cccc(OC)c3)o2)c1	4.2%	-7.6%	-14.8%	-15.3%	15.8µM*	6.31µM*
CCCCCN(CCC12CC3CC(CC(C3)C1)C2)C(=O)NCCCc1ccncc1	6.4%	/	/	/	/	/
Cc1ccc2scc(N3CCCCC3)c(=O)c2c1	4.1%	-0.6%	-0.5%	-18.7%	10µM*	12.6µM*
COc1cc(NC(=O)CSc2c3c(nc4ccccc24)CCC3)cc(OC)c1OC	-9.9%	29.5%	?	?	-0.1%	3.0%
